Drawing on PubChem BioAssay, this text covers composite z-score for 28 molecules.

The subject of this assay is Human papillomavirus type 1a protein E7 (residues 44-93). Description: small molecules binding HPV E7 44-93 – biochemical, small-molecule microarray, residues 44-93, 635 nm fluorescence, primary screen (AID 1108).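 Also: E7 fragment applied at 1 µg/mL in TBST for 1 h at 4 C; score combines spot fluorescence with its signal to noise ratio.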 Particulars: fluorescence 635 nm, higher = more signal.
On to `COCCOC(=O)N1C(=O)[C@@]2(c3cc(C#CCC(C(=O)OC)C(=O)OC)ccc31)[C@H](c1ccc(OCCO)cc1)N1[C@H](c3ccccc3)[C@H](c3ccccc3)OC(=O)[C@H]1[C@@H]2C(=O)N1CCCCCCC1`, for which the composite z-score was determined as 1.21.
Molecule `Cc1ccc(S[C@]2(C(=O)NCC(F)(F)F)CC(=O)N(C3CCCCC3)[C@@H]2c2ccc(CO)cc2)cc1` yielded a composite z-score of 0.82.
Then `COCCOC(=O)N1C(=O)[C@@]2(c3ccccc31)[C@H](C(N)=O)[C@H]1C(=O)O[C@H](c3ccccc3)[C@H](c3ccccc3)N1[C@@H]2c1ccc(OCCO)cc1`, with 1.45.
The figure for `C=CCC(OC(C)=O)[C@@H]1[C@@H](N(Cc2ccc(-c3cccc(C(F)(F)F)c3)o2)C(=O)c2cccc3ccccc23)c2cc(OCCCO)ccc2N1C(=O)c1ccc2ccccc2c1` (stereo partly drawn) is -0.423; for `COc1ccc(NC(=O)O[C@H]2[C@H](OC(=O)Nc3ccc4c(c3)OCO4)[C@H](OC(=O)Nc3ccc4c(c3)OCO4)[C@@H](OC)O[C@@H]2CO)cc1` it is 1.08.
The molecule `[N-]=[N+]=NCc1ccccc1C[C@]1(C(=O)N2CCOCC2)N=C(c2ccc(OCCCO)cc2)O[C@H]1c1ccccc1CN=[N+]=[N-]` yielded a composite z-score of 0.344.
Then `CCCCC(=C=CC[C@@H](O)c1cccc(OCCO)c1)CCO`, with -0.333.
Then `CC(C)C[C@@H]1NC(=O)[C@H]2C[C@@H](C(=O)NCCCCCCNC(=O)CS)[C@@H](c3ccc(O)cc3)N2C1=O`, with 1.4; and `C=CCC(OC(C)=O)[C@@H]1[C@@H](N(Cc2cc3ccccc3o2)C(=O)Cc2ccc(OC)cc2)c2cc(OCCCO)ccc2N1C(=O)Cc1ccc(OC)cc1` (stereo partly drawn), with -0.133.
`COc1ccc([Si](C)(C)[C@H]2[C@H](CCn3cc([C@H](O)c4ccccc4)nn3)O[C@@]3(C(=O)N(c4ccccc4)c4ccccc43)[C@@H]2C)cc1` showed a composite z-score of 0.323.
The figure for `Cc1ccccc1C(O)C1C=CC2C(=O)N(c3ccccc3)C(=O)C2N1Nc1ccccc1F` (stereo not drawn) is 1.34; for `C=CC[C@@]1(C(=O)N(C)C)N=C(c2ccc(OCCCO)cc2)O[C@@H]1c1ccccc1` it is 0.242; for `CCCCC(O)C1C=CC2C(=O)N(C)C(=O)C2N1Nc1ccccc1` (stereo not drawn) it is 1.18.
In turn, `COC(=O)C1=CC(CCCO)=CC(c2ccc(CN3CCCC3)cc2)N(Cc2sc3ccccc3c2Cl)C=C1C(=O)OC` (stereo not drawn) registered a composite z-score of 1.34.
The molecule `C=C(/C(=C/C[C@@H](OC(C)=O)c1ccccc1OCCO)c1cc(C(=O)OC)ccc1OC)C(C)C` yielded a composite z-score of 0.326.
In turn, `CCCC=C(CCC)[C@@H](NC(=O)c1ccccc1)c1ccc(C(=O)OC)cc1` came in with a composite z-score of 0.882.
Then `COC(=O)[C@@]1(Cc2ccc(OC)cc2)[C@@H]2[C@@H](CC(=O)[C@H]2CC(=O)C(=O)N2CCCC2)CN1C(=O)c1ccccc1`, with 0.43.
For `CCCCCN1CC=CC23O[C@@H]4C=CCOC(=O)[C@@H]4[C@H]2C(=O)N(CCCCCO)[C@@H]3C1=O` (stereo partly drawn), the composite z-score was -0.678.
On to `COc1ccc(CCNC(=O)[C@@]2(Sc3ccc(C)cc3)CC(=O)N(Cc3cc(C(F)(F)F)cc(C(F)(F)F)c3)[C@@H]2c2ccc(CO)cc2)cc1`, for which the composite z-score was -1.13.
The figure for `CN1C(=O)[C@]2(CCC(=O)OC(C)(C)C)N=C(c3ccc(OCCCO)cc3)O[C@@H]2c2ccccc21` is 1.45; for `COC(=O)[C@@]1(Cc2ccccc2CN=[N+]=[N-])COC(c2ccc(OCCCO)cc2)=N1` it is -0.273.
As for `CCCC[C@H]1OB(O)C[C@H]2C1=C(C)C[C@H]1C(=O)C=CC(=O)[C@H]12`, the composite z-score turned out to be 1.04.
`O=C1O[C@H](c2ccccc2)[C@H](c2ccccc2)N2[C@H]1[C@@H](C(=O)NC[C@H](O)c1ccccc1)[C@]1(C(=O)Nc3ccc(C#CCCO)cc31)[C@H]2c1ccccc1OCCO` displayed a composite z-score of 1.4.
Then `CCC[C@@H]1[C@@H](Sc2ccccc2)[C@@H](C(=O)O)[C@H](c2ccc(C)cc2)N1S(=O)(=O)c1ccc(C)cc1`, with 1.47.
Then `CC(C)(C)OC(=O)CC[C@]1(C(=O)N2CCOCC2)N=C(c2ccc(OCCCO)cc2)O[C@H]1c1ccccc1CN=[N+]=[N-]`, with 1.36.
The figure for `COC(=O)[C@@]1(Cc2ccc(F)cc2)[C@H]2c3cc(C(=O)N(C)C)n(CCN4CCOCC4)c3C[C@H]2CN1C(=O)c1ccccc1` is 0.357.
For the molecule `O=C1OCCC/C=C\[C@H]2OC34C=CCN(Cc5ccccc5)C(=O)[C@H]3N(CCCCCO)C(=O)[C@@H]4C12` (stereo partly drawn), the composite z-score is -0.486.
The molecule `CCOC(=O)C[C@H]1[C@H](OC(=O)c2ccc(C(=O)c3ccccc3)cc2)[C@@H](NC(=O)c2ccc3ccccc3c2)c2cc(OCCCO)ccc2N1C(=O)c1ccc2ccccc2n1` yielded a composite z-score of 1.05.
